As a reminder, the inhibition is the drop in the measured response relative to a control, in per cent.

Results filed as inconclusive are left out. The source made the active and inactive calls. Unless noted, no stated cut-off is given here; in the data, active means percent of DMSO control GFP below about 86%; inactive means the rest, inconclusive results apart.

The values that follow come from PubChem BioAssay.

Test [1] can be described thus: yeast TOR pathway RPL19A-GFP modulators, primary screen, cell-based, S. cerevisiae, multiplex flow cytometry (AID 1862).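 Further: lower values mimic rapamycin by blocking the RPL19A rise seen in DMSO cells.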 The settings on record: S. cerevisiae RPL19A-GFP strain, flow cytometry fluorescence, 3 h; at 10 µM; stronger effect = lower value.
Test [2] in a line: modulators of MEP2-GFP levels in yeast, primary screen, S. cerevisiae, multiplex flow cytometry (AID 1867;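 active means GFP response, as percent of the DMSO control, above the screen-wide mean plus 3 SD, about 139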;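 further: median GFP channel fluorescence of barcode-gated MEP2-GFP cells measured by flow cytometry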). The settings on record: S. cerevisiae MEP2-GFP strain, 3 h, at 10 µM, stronger effect = higher value, 100% means same as DMSO wells. (In general: Flow cytometry measures light scatter and fluorescence of single cells or particles in a stream.)
Test [3] is described as follows: modulators of CIT2-GFP expression in yeast, primary screen, S. cerevisiae, GFP fusion, multiplex flow cytometry (AID 1870;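 active means percent response above a set limit, the screen-wide mean plus 3 SD, cut at about 130% in these data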;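 further: barcoded CIT2-GFP strain pooled with four other GFP strains with rapamycin as positive control; median GFP fluorescence per well over plate mean of DMSO wells so 100% = DMSO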). The settings on record: 3 h, at 10 µM, stronger effect = higher value.
The nature of test [4]: modulators of LAP4-GFP expression in yeast, primary screen, S. cerevisiae, multiplex flow cytometry (AID 1873;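 active means GFP signal, as percent of the solvent control, above the screen mean plus 3 SD, about 149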). The conditions noted are these: 3 h, at 10 µM, stronger effect = higher value.
A short description of test [5]: modulators of AGP1-GFP expression in yeast TOR pathway, primary screen, cell-based, multiplex flow cytometry, S. cerevisiae (AID 1887;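 active means GFP signal above the screen-wide mean plus 3 SD, that is over about 124.5% of the solvent control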;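 further: AGP1-GFP fusion strain of S. cerevisiae within a five-strain barcoded multiplex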). The settings on record: 3 h, at 10 µM, stronger effect = higher value.
Test [6] in a line: inhibitors of CD8+ T cell-vesicle binding, pilot screen, LFA-1/ICAM-1 modulator project, MLPCN validation set, flow cytometry (AID 2523;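 active means response below a set limit, under 55% cells CD8-positive and vesicle-bound, and CD8 cells' 90th-percentile brightness under 279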;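 on vesicle binding response: mean PE anti-B7-1 fluorescence of CD8+ cells relative to row control; 100% = QL9-loaded vesicles with DMSO vehicle in the same plate row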). The conditions noted are these: 2C mouse CD8+ T cells, at 7 µM, stronger effect = lower value; double positive events: measured here: CD8+/vesicle+ event percentage.
Test [7] addresses Integrin beta-1 (Homo sapiens) + Integrin alpha-4 (Homo sapiens) (UniProt P13612+P05556). Briefly: inhibition of HUTS-21 binding to VLA-4, pilot screen, VLA-4 allosteric modulator project, U937 cells, HUTS-21 mAb, flow cytometry, validation set (AID 2674;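 active means inhibition above 50%, about 3 SD of the validation set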;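 further: antibody binding induced by the VLA-4 ligand LDV present at three times its Kd; 0% = LDV ligand with antibody and no compound and 100% = antibody without LDV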). The settings on record: HUTS-21 LIBS mAb binding, at 6.7 µM, stronger effect = higher value, binding induced by LDV ligand.
A short description of test [8]: superoxide lowering in aged yeast cells, pilot screen, validation compound set (AID 2706;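 active means superoxide response below 65% of plate, a cut near 3 SD across the whole screen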;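 further: yeast exposed to compound for one week at 30 degrees C before staining; 100% = mean of all compound wells on the same plate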). The conditions noted are these: S. cerevisiae aging, superoxide DHE fluorescence; at 10 µM; stronger effect = lower value.
Test [9] addresses Beta-adrenergic receptor kinase 1 (Homo sapiens) (UniProt P25098). Briefly: GRK2 binders displacing RNA aptamer, biochemical, validation, human GRK2, bead flow cytometry (AID 488806;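 active means aptamer binding inhibition above 30%, about 3 SD of noise from non-fluorescent compounds; inactive means inhibition at or below 30%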). The settings on record: bead-bound GRK2, FAM-aptamer displacement, at 10 µM, stronger effect = higher value.
The target of test [10] is Beta-2 adrenergic receptor (Homo sapiens) (UniProt P07550). Briefly: beta2AR agonists driving receptor internalization, pilot screen, cell-based, FAP fluorogen, flow cytometry, validation set (AID 504459;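 active means percent response above 42, roughly 3 SD of non-fluorescent test compounds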;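 further: agonist-driven loss of surface beta2AR via internalization measured by FAP dye flow cytometry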). The settings on record: Am2.2-beta2AR cells, FAP surface receptor flow cytometry; at 10 µM; stronger effect = higher value.
Sequence of Beta-2 adrenergic receptor (Homo sapiens) (P07550 whole entry, looked up): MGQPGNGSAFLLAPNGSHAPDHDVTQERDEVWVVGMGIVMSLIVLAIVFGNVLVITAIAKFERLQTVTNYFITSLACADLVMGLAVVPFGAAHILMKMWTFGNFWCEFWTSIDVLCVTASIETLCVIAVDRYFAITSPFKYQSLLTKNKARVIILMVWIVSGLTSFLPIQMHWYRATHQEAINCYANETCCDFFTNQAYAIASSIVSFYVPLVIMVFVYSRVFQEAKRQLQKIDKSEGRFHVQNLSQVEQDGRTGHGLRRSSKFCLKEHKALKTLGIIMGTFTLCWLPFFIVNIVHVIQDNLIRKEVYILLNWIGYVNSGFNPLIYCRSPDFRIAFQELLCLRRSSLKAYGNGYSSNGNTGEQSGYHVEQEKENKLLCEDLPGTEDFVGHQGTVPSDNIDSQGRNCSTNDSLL
Test [11] addresses AP-2 complex subunit beta (Homo sapiens) (UniProt P63010). Briefly: inhibitors of arrestin peptide binding to AP2, pilot screen, biochemical, validation set, GST-AP2 beads, flow cytometry (AID 504541;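 active means inhibition above 54%, about 3 SD of non-fluorescent compounds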;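 further: AP2 carries R879A mutation and is captured from E. coli lysate; bead-bound FITC arrestin peptide fluorescence measuring arrestin peptide binding to AP2; 0% = DMSO wells and 100% = excess unlabeled arrestin peptide control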). The settings on record: FITC arrestin peptide, at 10 µM, stronger effect = higher value, AP2 beta2 appendage fragment, R879A mutant.
Test [12] in a line: yeast V-ATPase proton transport modulators, S. cerevisiae, pHLuorin, HTS validation (AID 504600; in the data active means response above about 15%;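 further: plate controls were DMSO for no effect and reference compound for full effect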). The conditions noted are these: S. cerevisiae pHLuorin cytosolic pH, at 10 µM, stronger effect = higher value.
For test [13], the system named is anti-desmoglein-3 scFv antibody binding to human DSG3. Briefly: inhibitors of anti-DSG3 scFv binding to DSG3, pilot screen, biochemical, validation compound set, bead-based, flow cytometry (AID 588368;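 active means binding below the plate cutoff, the plate median minus 3 SD, with a reading above zero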;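 further: signal is the median channel fluorescence of bead-bound GFP antibody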). The settings on record: Protein G beads, DSG3-Fc, scFv-GFP binding, at 10 µM, stronger effect = lower value.
The nature of test [14]: inhibitors of fungal efflux pumps CDR1, CDR2, MDR1, pilot screen, validation compound set, multiplex, phenotypic (AID 588506;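 active means efflux inhibition above 0.42, the validation set average plus 4 SD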;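 further: Nile Red retained in cells so higher fluorescence means more efflux inhibition; 0 = negative control wells and 1 = enniatin B 25 µM full block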). The conditions noted are these: S. cerevisiae pump-expressing triplex, Nile Red efflux flow cytometry; at 10 µM; stronger effect = higher value; the pumps come from Candida albicans.
Test [15] addresses ATP-binding cassette sub-family B member 6 (Homo sapiens) (UniProt Q9NP58). Briefly: ABCB6 transporter inhibitors, pilot screen, K562-ABCB6 cells, flow cytometry, validation set (AID 588550;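 active means inhibition above the screen-wide mean plus 3 SD, about 51%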;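 further: 0% = DMSO wells and 100% = benzethonium chloride 70 µM positive control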). The settings on record: K562-ABCB6 porphyrin accumulation, 1 h, at 10 µM, stronger effect = higher value.
Test [16] can be described thus: promoters of myeloid differentiation in arrested cells, primary screen, cell-based, GFP/MAC1 double positive, flow cytometry, validation set (AID 588685;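 active means differentiation response of at least 50%, scaled between solvent and reference control, from cells with both markers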;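 further: compound exposure lasts four days before antibody staining and flow analysis; 0% = DMSO wells and 100% = 5 µM fulvestrant positive control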). The conditions noted are these: ER-HoxA9 marrow cells, stronger effect = higher value, normalized: vehicle 0, fulvestrant 100.

Sequence of Integrin beta-1 (Homo sapiens) + Integrin alpha-4 (Homo sapiens) (P05556 whole entry, looked up): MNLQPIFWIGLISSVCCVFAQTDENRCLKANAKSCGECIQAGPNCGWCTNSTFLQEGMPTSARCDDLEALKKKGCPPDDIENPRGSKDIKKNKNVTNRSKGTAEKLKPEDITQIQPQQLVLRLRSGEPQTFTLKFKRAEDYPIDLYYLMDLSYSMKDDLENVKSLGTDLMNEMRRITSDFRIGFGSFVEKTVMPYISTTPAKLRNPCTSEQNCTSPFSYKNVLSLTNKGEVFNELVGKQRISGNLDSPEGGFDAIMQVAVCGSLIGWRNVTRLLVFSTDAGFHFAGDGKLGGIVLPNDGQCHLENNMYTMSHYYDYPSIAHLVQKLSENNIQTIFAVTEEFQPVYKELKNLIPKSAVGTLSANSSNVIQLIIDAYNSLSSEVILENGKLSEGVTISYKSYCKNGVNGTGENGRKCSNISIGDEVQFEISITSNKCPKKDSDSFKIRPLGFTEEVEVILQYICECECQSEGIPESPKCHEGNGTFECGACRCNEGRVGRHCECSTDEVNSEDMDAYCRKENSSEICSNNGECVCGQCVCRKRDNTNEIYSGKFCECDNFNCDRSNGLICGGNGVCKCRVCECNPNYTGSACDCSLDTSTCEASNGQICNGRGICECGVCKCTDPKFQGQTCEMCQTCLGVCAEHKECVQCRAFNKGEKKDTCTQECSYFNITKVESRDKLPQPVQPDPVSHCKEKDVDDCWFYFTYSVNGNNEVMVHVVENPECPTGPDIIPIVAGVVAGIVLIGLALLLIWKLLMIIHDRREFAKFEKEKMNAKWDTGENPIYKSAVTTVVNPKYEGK
Sequence of Integrin beta-1 (Homo sapiens) + Integrin alpha-4 (Homo sapiens) (P13612 whole entry, looked up): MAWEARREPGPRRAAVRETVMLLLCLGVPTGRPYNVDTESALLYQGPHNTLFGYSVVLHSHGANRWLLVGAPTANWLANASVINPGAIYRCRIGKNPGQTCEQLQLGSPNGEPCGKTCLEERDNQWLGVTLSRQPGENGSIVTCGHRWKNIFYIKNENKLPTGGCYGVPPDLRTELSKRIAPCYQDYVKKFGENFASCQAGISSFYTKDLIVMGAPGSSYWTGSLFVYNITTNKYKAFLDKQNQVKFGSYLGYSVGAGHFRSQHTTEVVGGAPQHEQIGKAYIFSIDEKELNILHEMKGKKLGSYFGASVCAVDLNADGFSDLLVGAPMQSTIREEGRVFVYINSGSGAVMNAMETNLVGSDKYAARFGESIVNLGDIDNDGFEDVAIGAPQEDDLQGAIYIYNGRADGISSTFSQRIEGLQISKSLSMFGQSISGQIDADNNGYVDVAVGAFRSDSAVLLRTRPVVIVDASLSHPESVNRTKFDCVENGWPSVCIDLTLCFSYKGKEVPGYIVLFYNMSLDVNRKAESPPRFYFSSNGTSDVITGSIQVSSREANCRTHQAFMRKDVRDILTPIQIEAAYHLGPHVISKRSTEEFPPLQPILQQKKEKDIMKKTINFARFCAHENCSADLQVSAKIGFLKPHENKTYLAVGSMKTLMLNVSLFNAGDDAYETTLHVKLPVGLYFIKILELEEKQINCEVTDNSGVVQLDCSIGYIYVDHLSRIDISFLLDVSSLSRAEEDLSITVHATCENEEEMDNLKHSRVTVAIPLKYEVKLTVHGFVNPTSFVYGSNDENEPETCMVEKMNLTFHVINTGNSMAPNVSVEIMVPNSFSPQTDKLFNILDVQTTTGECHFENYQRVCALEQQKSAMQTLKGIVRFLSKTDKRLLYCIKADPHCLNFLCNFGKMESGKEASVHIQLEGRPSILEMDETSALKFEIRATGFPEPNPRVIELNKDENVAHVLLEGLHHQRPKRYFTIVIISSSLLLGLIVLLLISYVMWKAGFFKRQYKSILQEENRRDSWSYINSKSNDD
Sequence of Beta-adrenergic receptor kinase 1 (Homo sapiens) (P25098 whole entry, looked up): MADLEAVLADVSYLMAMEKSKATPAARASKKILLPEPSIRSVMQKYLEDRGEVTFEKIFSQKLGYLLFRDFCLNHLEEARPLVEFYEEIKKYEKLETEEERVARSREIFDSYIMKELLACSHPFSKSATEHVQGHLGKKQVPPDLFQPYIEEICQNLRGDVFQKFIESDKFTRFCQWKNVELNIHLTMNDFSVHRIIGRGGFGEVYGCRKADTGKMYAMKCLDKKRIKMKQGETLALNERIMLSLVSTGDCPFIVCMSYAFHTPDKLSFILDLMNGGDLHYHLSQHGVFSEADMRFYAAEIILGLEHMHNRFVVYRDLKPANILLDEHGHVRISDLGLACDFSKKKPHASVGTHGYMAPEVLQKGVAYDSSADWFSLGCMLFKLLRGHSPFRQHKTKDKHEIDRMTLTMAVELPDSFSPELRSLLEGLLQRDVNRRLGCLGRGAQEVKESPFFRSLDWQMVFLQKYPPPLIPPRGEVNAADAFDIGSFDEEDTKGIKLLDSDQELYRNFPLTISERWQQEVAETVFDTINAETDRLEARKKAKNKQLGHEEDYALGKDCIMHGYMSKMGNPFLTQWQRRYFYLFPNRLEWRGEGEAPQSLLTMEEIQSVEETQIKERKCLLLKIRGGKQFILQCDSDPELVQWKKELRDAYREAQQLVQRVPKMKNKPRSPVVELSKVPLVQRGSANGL
Sequence of AP-2 complex subunit beta (Homo sapiens) (P63010 whole entry, looked up, the tested form may be a part, one chain of several): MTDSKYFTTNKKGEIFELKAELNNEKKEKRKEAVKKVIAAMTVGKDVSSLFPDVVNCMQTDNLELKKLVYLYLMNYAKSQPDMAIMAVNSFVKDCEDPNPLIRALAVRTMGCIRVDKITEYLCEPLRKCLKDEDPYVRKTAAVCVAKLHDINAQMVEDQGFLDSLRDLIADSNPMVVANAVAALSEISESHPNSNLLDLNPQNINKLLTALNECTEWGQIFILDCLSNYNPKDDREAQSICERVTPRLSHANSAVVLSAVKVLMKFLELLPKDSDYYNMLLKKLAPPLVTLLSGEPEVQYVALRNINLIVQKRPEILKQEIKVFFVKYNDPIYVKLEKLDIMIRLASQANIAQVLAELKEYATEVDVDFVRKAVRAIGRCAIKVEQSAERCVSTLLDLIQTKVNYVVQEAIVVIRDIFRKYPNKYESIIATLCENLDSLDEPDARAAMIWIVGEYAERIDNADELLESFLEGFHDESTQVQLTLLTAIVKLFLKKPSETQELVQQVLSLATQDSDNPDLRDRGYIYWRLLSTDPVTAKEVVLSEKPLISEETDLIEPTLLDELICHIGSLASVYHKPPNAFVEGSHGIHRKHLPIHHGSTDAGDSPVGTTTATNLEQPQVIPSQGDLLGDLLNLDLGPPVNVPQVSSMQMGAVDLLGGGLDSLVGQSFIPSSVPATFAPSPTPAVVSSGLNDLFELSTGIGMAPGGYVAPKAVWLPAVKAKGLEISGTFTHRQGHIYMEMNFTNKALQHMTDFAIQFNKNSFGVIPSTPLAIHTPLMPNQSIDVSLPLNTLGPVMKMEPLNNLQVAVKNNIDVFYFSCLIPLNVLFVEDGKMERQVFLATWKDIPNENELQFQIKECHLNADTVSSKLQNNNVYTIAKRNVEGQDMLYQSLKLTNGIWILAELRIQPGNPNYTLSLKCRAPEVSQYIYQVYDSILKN
Sequence of ATP-binding cassette sub-family B member 6 (Homo sapiens) (Q9NP58 whole entry, looked up): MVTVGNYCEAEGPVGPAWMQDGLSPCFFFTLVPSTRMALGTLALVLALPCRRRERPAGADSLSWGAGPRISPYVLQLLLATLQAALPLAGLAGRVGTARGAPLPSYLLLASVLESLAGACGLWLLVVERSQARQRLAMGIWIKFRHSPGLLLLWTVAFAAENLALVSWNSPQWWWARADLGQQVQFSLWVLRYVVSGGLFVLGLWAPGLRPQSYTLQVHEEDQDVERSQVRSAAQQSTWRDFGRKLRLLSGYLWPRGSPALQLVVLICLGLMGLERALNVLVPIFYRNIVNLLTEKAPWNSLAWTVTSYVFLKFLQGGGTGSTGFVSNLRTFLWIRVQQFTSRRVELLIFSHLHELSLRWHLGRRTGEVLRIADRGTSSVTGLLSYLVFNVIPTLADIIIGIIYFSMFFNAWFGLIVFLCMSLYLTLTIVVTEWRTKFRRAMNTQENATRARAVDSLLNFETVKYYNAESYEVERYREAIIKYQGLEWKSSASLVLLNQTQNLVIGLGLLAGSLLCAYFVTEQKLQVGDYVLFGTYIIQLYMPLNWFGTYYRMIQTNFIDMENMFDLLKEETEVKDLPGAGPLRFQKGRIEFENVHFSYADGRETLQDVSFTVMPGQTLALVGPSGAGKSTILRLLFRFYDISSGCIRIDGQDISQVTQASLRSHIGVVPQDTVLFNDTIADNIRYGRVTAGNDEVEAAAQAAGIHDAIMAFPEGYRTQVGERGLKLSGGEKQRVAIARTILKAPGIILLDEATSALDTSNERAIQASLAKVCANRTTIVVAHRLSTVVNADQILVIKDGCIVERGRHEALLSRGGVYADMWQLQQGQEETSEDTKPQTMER

Consider `O=C1C(Cc2c[nH]c3ccccc23)NC(=S)N1Cc1ccccc1` (stereo not drawn), for which the percent of DMSO control GFP in test [1] was 108% (inactive). Also, the values for the GFP response vs DMSO in test [2] and in test [4] were 102% (inactive) and 91.5% (inactive), respectively. The percent response of DMSO control in [3] was 104% (inactive). Further, in test [5], the GFP response, % of DMSO was 95.5% (inactive). In addition, the double positive events in test [6] came to 67.5%. The vesicle binding response in test [6] is 132% (inactive). Moreover, the figures for the inhibition in test [7], in test [11] and in test [15] were 8.29% (inactive), 2.2% (inactive) and 8% (inactive), respectively. Moreover, the superoxide response (% of plate) in test [8] is 104% (inactive). Moreover, the aptamer binding inhibition in test [9] was 1% (inactive). In addition, the response is 3.86% (inactive) in test [10] and -1.19% (inactive) in test [12]. The binding (% of control) in test [13] is 94.9% (inactive). Moreover, the efflux inhibition (fraction of control) in test [14] is 0 (inactive). Further, the differentiation response in test [16] was 7.13% (inactive).
As to `CSCCC(NC(=O)/C(=C/c1ccc2c(c1)OCO2)NC(=O)c1cccc([N+](=O)[O-])c1)C(=O)O` (stereo not drawn), the percent of DMSO control GFP in [1] was 93.7% (inactive). The GFP response vs DMSO in [2] is 123% (inactive); in [4], 86.4% (inactive). Moreover, the percent response of DMSO control in [3] was 101% (inactive). Also, in test [5], the GFP response, % of DMSO was 91.9% (inactive). Also, the double positive events in test [6] was 63.7%. For the same compound, the vesicle binding response in [6] is 169% (inactive). For the same compound, the inhibition in test [7] is 4.52% (inactive); in test [11], -5.32% (inactive); in [15], 14% (inactive). Moreover, the superoxide response (% of plate) in test [8] is 93.4% (inactive). In addition, the aptamer binding inhibition in test [9] is 4% (inactive). Further, the response in test [10] was 0.64% (inactive); in test [12] it was 0.74% (inactive). In addition, in [13], the binding (% of control) is 105% (inactive). Moreover, the efflux inhibition (fraction of control) in [14] is -0.31 (inactive). In test [16], the differentiation response was -6.55% (inactive).
Take `CC(=O)N/C(=C/c1ccc2c(c1)OCO2)C(=O)NCCO`: the percent of DMSO control GFP in test [1] is 98.2% (inactive). Besides, the GFP response vs DMSO was 106% (inactive) in test [2] and 111% (inactive) in test [4]. Further, the percent response of DMSO control in [3] is 93.9% (inactive). Further, the GFP response, % of DMSO in test [5] is 106% (inactive). For the same compound, the double positive events in [6] amounted to 61.5%. For the same compound, the vesicle binding response in test [6] is 3870% (inactive). The inhibition in [7] is -5.89% (inactive); in test [11] it was -4.62% (inactive); in test [15] it was 2% (inactive). Also, in test [8], the superoxide response (% of plate) is 106% (inactive). Also, the aptamer binding inhibition in test [9] is 0% (inactive). Besides, the response is 2.49% (inactive) in test [10] and 1.75% (inactive) in test [12]. Also, in test [13], the binding (% of control) was 97.4% (inactive). Also, the efflux inhibition (fraction of control) in [14] was -0.42 (inactive). Moreover, the differentiation response in [16] is -5.6% (inactive).
For `COC(=O)c1[nH]c(=O)c2ccccc2c1O`, in test [1], the percent of DMSO control GFP is 101% (inactive). Further, the figures for the GFP response vs DMSO in test [2] and in test [4] were 95.2% (inactive) and 110% (inactive), respectively. For the same compound, the percent response of DMSO control in [3] was 101% (inactive). Moreover, in test [5], the GFP response, % of DMSO was 100% (inactive). The compound further registered a double positive events in [6] of 62.3%. In addition, the vesicle binding response in [6] was 159% (inactive). For the same compound, the results for the inhibition in test [7], in [11] and in [15] were 0.94% (inactive), -7.21% (inactive) and 109% (active), respectively. The superoxide response (% of plate) in test [8] was 104% (inactive). Moreover, the aptamer binding inhibition in test [9] is 1% (inactive). Besides, the response in test [10] is -13.2% (inactive); in [12] it was 2.12% (inactive). Also, the binding (% of control) in test [13] is 101% (inactive). For the same compound, the efflux inhibition (fraction of control) in test [14] was 0.01 (inactive). The differentiation response in test [16] is 18.4% (inactive).
